According to paper PMC7819943, “Rice protein-binding microarrays: a tool to detect cis-acting elements near promoter regions in rice”:
Whole data set: some 39,000 sequences, median “fluorescence intensity (a.u.)” near 4,300, cut for the highest 2% near 39,000. The full list was thinned out, with the highest values kept by preference.

molecular target: T1, OsSMF1 (Oryza sativa, UniProt Q6ZLB0 1-436); test: protein-binding microarray (RPBM); PBS, 2% BSA, 51.3 ng/ul salmon testes DNA, 50 uM zinc acetate, 200 nM TF, 25 C, 1 h; high values mean tight binding; conditions: protein: recombinant; tags: N-terminal polyhistidine and DsRed monomer fusion (pET32a); chain copies: 2; label: CyDye5-dUTP incorporated in the synthesized complementary strand; 3' TTTTT single-stranded linker to array surface; dsDNA, one strand shown
T1 sequence: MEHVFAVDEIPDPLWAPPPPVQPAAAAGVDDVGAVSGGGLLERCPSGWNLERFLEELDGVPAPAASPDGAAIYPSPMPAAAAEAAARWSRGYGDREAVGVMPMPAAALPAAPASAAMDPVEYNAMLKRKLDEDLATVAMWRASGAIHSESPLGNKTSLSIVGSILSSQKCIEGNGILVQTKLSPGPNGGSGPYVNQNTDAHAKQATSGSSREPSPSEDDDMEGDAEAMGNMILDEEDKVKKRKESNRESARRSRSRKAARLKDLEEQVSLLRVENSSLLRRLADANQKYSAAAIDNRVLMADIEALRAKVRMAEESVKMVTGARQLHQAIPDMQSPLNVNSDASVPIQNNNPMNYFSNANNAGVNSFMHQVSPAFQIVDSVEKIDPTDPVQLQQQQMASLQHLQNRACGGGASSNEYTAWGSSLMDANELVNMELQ
Procedure, shortened: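 Binding signal is defined as the fluorescence intensity of each feature in arbitrary units, read on an Axon 4000B scanner. Transcription factors with N-terminal polyhistidine and DsRed fusions came from E. coli BL21-CodonPlus and were purified on Ni–NTA. They were incubated at 200 nM for 1 h at 25 °C on a custom Agilent array that had been made double-stranded with Cy5-dUTP, with 50 µM zinc acetate present, and the array was washed.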

Row | Sequence | binding signal
1 | TAGAATTTCTCTTCATATAATGCTACGTCATTGCTATATACGGAGTCACCTAGTGCAG | 10300 fluorescence intensity (a.u.)
2 | AGGGTTATAATTAGATGGGTAGTGGAGGTAGGTAAGAAAACGGAGTCACCTAGTGCAG | 4130 fluorescence intensity (a.u.)
3 | TCCCGTCTCGTCCGTCGTCTCCTCCGCTCCTTGCGCCAAGCGGAGTCACCTAGTGCAG | 3200 fluorescence intensity (a.u.)
4 | GAGGACATGCATGTGCAAGGGGAGCAGGTGGGGTAAAATGCGGAGTCACCTAGTGCAG | 45500 fluorescence intensity (a.u.)
5 | GGGAGGTGTGGTGATCGATCGCCATGCGCGGATTTTCTAACGGAGTCACCTAGTGCAG | 5590 fluorescence intensity (a.u.)
6 | TTTTAATCCGAGTTTCAGACCACGATGGCCATTTGTTTCGCGGAGTCACCTAGTGCAG | 3460 fluorescence intensity (a.u.)
7 | CTCCTCCTCCTCCAGACCTCCACGCGAGCGTGCCCCGGGGCGGAGTCACCTAGTGCAG | 4470 fluorescence intensity (a.u.)
8 | GCTAATTTGACTCGGTTTTCATCTGACGTGGCATTGACGTCGGAGTCACCTAGTGCAG | 41400 fluorescence intensity (a.u.)
9 | TGCGCCGATAGCTCCTGTCAACGTGTCACGCGCTGCGCCTCGGAGTCACCTAGTGCAG | 8650 fluorescence intensity (a.u.)
10 | GTGTGGGGCCACGTCACAGTGGGCCCCATATGTCGGTGGGCGGAGTCACCTAGTGCAG | 12700 fluorescence intensity (a.u.)
11 | ACCGAGTCCACGGAGCAGTGAGAGAGCCAGGCAGCCAGTGCGGAGTCACCTAGTGCAG | 3960 fluorescence intensity (a.u.)
12 | GTAGTCGTAATGTCATCGTCATCGACATCGATGTGTTGCTCGGAGTCACCTAGTGCAG | 4940 fluorescence intensity (a.u.)
13 | GCTCGAATTGCCACGTAAGCGCCACGTCAATGCCACGTCACGGAGTCACCTAGTGCAG | 65500 fluorescence intensity (a.u.)
14 | CCCCACTGATGATGATGATGACTCGATTCTATTCCACCGCCGGAGTCACCTAGTGCAG | 5550 fluorescence intensity (a.u.)
15 | CGGGTAGGCGAACACGTCGCTGACGCCGCACCGCTCCAGCCGGAGTCACCTAGTGCAG | 6760 fluorescence intensity (a.u.)
16 | GATTCGCGTCCTCCGTTTGCTTCGCTTCTTCTTCTAGAACCGGAGTCACCTAGTGCAG | 3490 fluorescence intensity (a.u.)
17 | GCGCCGCTCCGTGTCCCTCCCAATCCGAACCGTTTCGCGCCGGAGTCACCTAGTGCAG | 3500 fluorescence intensity (a.u.)
18 | TTAATTCTAATGCCACTTAAGCGCAACGTCAACACCACGTCGGAGTCACCTAGTGCAG | 18200 fluorescence intensity (a.u.)
19 | GTAATAATAGATTATATTCAATTAATTAATTATTTATTATCGGAGTCACCTAGTGCAG | 17400 fluorescence intensity (a.u.)
20 | TGGAGGAGGAGGAGGGGAGACCACCGGAGGTAGGCGAATCCGGAGTCACCTAGTGCAG | 3140 fluorescence intensity (a.u.)
21 | GTGGAGGCGAGGCGGCGAGAGGCGGGTAGCAGTGGAGGAGCGGAGTCACCTAGTGCAG | 3430 fluorescence intensity (a.u.)

Row | Sequence | binding signal
22 | TAGTGTTTGTTTTGGGTTGTGCTCAGCTTAGCTCTGGTGTCGGAGTCACCTAGTGCAG | 39800 fluorescence intensity (a.u.)
23 | AAAACCTGACTTTGCATCATTAGACGATTTGTCCATTGAACGGAGTCACCTAGTGCAG | 3160 fluorescence intensity (a.u.)
24 | GCCACCGCCGCGGGCGCGGCCCCGGCCCCGGCCCCGGCCGCGGAGTCACCTAGTGCAG | 3390 fluorescence intensity (a.u.)
25 | TCCAAGAAAGTGACCAAGCAAATGACGCAAGTGGTGCACGCGGAGTCACCTAGTGCAG | 40200 fluorescence intensity (a.u.)
26 | GACAGTAGCAGCAGTGGACACGTCGATTTCGCAATTCGTGCGGAGTCACCTAGTGCAG | 5760 fluorescence intensity (a.u.)
27 | AAGTAGCCCGGATCTCCCAGCTTCCCTCGAGCTGACCTCACGGAGTCACCTAGTGCAG | 3960 fluorescence intensity (a.u.)
28 | TAAACACAATTCTCCCTAATTATTATTTCTGGATGATGAGCGGAGTCACCTAGTGCAG | 41400 fluorescence intensity (a.u.)
29 | AAATAGTCACACATAAAATACTATTCATATTTTATCATCTCGGAGTCACCTAGTGCAG | 13500 fluorescence intensity (a.u.)
30 | TGCGGACTACGTCAAGCTGACGTCATCTCCGACCCGACCTCGGAGTCACCTAGTGCAG | 54000 fluorescence intensity (a.u.)
31 | ATAAATACCGCGATAACCTCCTTAAATTCAAATAAATTTACGGAGTCACCTAGTGCAG | 54800 fluorescence intensity (a.u.)
32 | GTCATATTTATTTGGATGATGTGGCATGTTCTGGTGGTGACGGAGTCACCTAGTGCAG | 15700 fluorescence intensity (a.u.)
33 | TCATCTCATCTCTCCACGTCACCCGACTCCGACTCCGTGGCGGAGTCACCTAGTGCAG | 16900 fluorescence intensity (a.u.)
34 | AATATTTACATTACTAAATTAGTTTTATTAAATTAATAATCGGAGTCACCTAGTGCAG | 19800 fluorescence intensity (a.u.)
35 | TCCAGGGAGCCGCGGTGGCATATGTTGCTGACATGTTTTCCGGAGTCACCTAGTGCAG | 5340 fluorescence intensity (a.u.)
36 | TTGAACCAACACTATATCATACACCTAGTCACCTACTCCTCGGAGTCACCTAGTGCAG | 4770 fluorescence intensity (a.u.)
37 | GCTGAGATATAGTTGCCACGTAAGCGCCACGTCAATGCTACGGAGTCACCTAGTGCAG | 33000 fluorescence intensity (a.u.)
38 | ACGTTCCACTCGCGCGCCTCCACGTCAGCACCCACTGTGGCGGAGTCACCTAGTGCAG | 42300 fluorescence intensity (a.u.)
39 | TATGGTGATCCTAGCGATGAAACCGCCTAGCCCCGTTAGGCGGAGTCACCTAGTGCAG | 64600 fluorescence intensity (a.u.)
40 | AACCCTAGCCACTCTCGTTTCATTGGTCTGACTTATTGGGCGGAGTCACCTAGTGCAG | 14700 fluorescence intensity (a.u.)
41 | GATATCACAACCTGACCCACATTAGTCACACGCACTCACACGGAGTCACCTAGTGCAG | 3790 fluorescence intensity (a.u.)
42 | GCCATCTGACAACCAGTAAATGTACTGTCCACCGGGCCAACGGAGTCACCTAGTGCAG | 6470 fluorescence intensity (a.u.)
